Measured values reported in publication PMC4336329 (PLoS ONE, 2015).
About 14,000 (4.5%) of roughly 310,000 compounds showed an effect of 50% or more. Effects have a minus sign here. Only a selection was taken, and strong results are over-represented in it overall.

Target: human ether-à-go-go-related gene (hERG) potassium channel (human, UniProt Q12809)
Experiment: primary screen, population patch clamp on CHO cells stably expressing hERG; higher = less effect of the substance
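Also: peak tail current of the secondary pulse compared with the same well before compound.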

human ether-à-go-go-related gene (hERG) potassium channel, sequence (Q12809 whole entry, looked up): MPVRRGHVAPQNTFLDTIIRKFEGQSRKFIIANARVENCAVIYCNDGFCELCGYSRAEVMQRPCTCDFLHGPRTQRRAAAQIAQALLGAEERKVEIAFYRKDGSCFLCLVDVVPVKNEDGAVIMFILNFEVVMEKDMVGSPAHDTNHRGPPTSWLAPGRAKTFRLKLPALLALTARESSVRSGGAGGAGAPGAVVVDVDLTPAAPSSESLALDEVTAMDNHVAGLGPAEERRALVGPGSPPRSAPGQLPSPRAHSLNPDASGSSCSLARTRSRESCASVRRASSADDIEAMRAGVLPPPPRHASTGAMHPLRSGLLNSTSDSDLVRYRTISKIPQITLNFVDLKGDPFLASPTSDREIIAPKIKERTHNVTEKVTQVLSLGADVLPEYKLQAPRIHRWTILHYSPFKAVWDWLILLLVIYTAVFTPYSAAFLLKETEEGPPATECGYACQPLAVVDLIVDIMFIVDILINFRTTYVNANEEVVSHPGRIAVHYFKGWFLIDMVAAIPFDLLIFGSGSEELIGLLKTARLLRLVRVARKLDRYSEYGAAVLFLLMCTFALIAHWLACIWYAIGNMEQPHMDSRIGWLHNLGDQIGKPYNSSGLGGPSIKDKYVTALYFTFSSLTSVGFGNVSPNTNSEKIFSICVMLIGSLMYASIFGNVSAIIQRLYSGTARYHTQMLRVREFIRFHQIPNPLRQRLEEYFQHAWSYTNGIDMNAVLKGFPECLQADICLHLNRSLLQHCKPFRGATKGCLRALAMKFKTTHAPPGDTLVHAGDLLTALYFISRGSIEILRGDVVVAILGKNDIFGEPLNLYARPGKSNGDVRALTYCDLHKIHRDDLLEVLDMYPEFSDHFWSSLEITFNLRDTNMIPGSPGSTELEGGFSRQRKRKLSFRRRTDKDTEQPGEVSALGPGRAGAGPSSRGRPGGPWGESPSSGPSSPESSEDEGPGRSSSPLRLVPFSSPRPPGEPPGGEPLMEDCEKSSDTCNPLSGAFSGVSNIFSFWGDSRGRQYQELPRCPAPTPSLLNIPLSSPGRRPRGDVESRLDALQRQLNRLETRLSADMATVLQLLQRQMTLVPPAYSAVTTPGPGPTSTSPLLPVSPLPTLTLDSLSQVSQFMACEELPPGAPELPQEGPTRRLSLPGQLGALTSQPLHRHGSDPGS

Compound	hERG current change (%, negative = inhibition) at 10uM [%]
O=C(Nc1ccncc1)c1cccc(S(=O)(=O)N2CCCC2)c1	-60.7
COc1ccc(C(=O)Nc2ccc(Cl)cc2C(=O)NCCO)cc1	-53.8
CC(=O)Nc1ccc(S(=O)(=O)NCc2ccc(C(=O)NCCCN3CCC(C)CC3)cc2)cc1	19.7
O=C(c1cc2nc(-c3ccccc3)cc(-c3ccccc3)n2n1)N1CCN(C(=O)c2ccco2)CC1	-56.9
O=S(=O)(c1ccc(F)cc1)N1CCN(c2nc(-c3cccnc3)nc3ccccc23)CC1	-72
COC(=O)CN(C#N)c1nc(NCc2ccccc2)nc(OC)n1	-1.33
O=[N+]([O-])c1nn(-c2ccc3c(c2)OCCO3)n(O)c1=NC1CCN(Cc2ccccc2)CC1	-17.8
COc1cc(C)ccc1OCCOCCOc1ccccc1[N+](=O)[O-]	-29.5
c1ccc(CCNc2ncnc3sccc23)nc1	26.8
COc1ccc(OC)c(NC(=O)CN2CCC(NC(=O)c3ccccc3C)CC2)c1	-12.3
COc1ccc(C(=O)N2CCCC2(C#N)c2ccccc2)cc1[N+](=O)[O-] (stereo not shown)	-41
Cc1nnc(N/N=C/c2ccc(-c3ccccc3F)o2)n1N.Cl	-40.3
CC1SCC(NC(=O)c2ccc(Cl)cc2)CS1 (stereo not shown)	-0.992
COc1ccc(OCc2nc3c4c(ncn3n2)-c2ccccc2CC42CCCC2)cc1	6.66
COc1ccc(N2CCN(Cc3nnc(-c4ccccc4)o3)CC2)cc1	-0.362
COc1cccc(-n2c(SCC(N)=O)nnc2-c2ccncc2)c1	16

Compound	hERG current change (%, negative = inhibition) at 10uM [%]
CN(CC(=O)Nc1ccc2c(c1)OCO2)S(=O)(=O)c1ccc(F)cc1	-4.45
CCCCOc1ccc(C(O)(CCN2CCOCC2)c2ccccc2)cc1.Cl (stereo not shown)	-21.7
CCCC(=O)Nc1c2c(nc3ccccc13)N(c1ccccc1)CC2	-1.55
Cc1ccc(NC(=O)c2ccc3c(=O)n4c(nc3c2)CCCCC4)nc1	-60.4
CC(C)(C)NS(=O)(=O)c1cc2c3c(c1)CCN3C(=O)CC2	17.4
O=C(C1CCCN(Cc2ccncc2)C1)N1CCc2ccccc2C1.O=C(O)C(=O)O (stereo not shown)	-19.2
Cc1cc(C(=O)Nc2cccc3ccccc23)c(C)o1	4.69
CC1CCCCN1CCNC(=O)C1CCCN(c2ncnc3c2nc2n3CCCCC2)C1 (stereo not shown)	-14.3
O=C(NCCc1c[nH]c2ccccc12)OCCSS(=O)(=O)[O-].[Na+]	9.49
Cc1ccc(C(=O)N/C(=C\c2ccc(-c3ccccc3[N+](=O)[O-])o2)C(=O)NCCCN2CCOCC2)cc1	-61.9
Cn1ncc(N)c1C(=O)Nc1cccc(C(F)(F)F)c1	1.42
Cc1ccc(-n2c(SCC(=O)Nc3ccc(Cl)cc3)nc(O)cc2=O)cc1	9.08
CCCCOc1ccc(S(=O)(=O)n2c(C)nc3ccccc32)cc1	0.0246
O=C1C(=O)N(CCN2CCOCC2)C(c2ccccc2F)/C1=C(\O)c1ccc(S(=O)(=O)N2CCOCC2)cc1 (stereo not shown)	11.5
Cc1ccc2nc(C)c3c(c2c1)N(c1ccccc1)CC3	-74.6
